# Results: PubChem BioAssay (NCATS)
# Results filed as inconclusive are left out. A call without a number means that no potency is given here. Active and inactive are the calls of the source. The call rests on the fitted dose curve; in most records, active means well fitted curve in the direction sought with a large enough effect in the signal ratio, with a control signal flat (not every such curve was filed as active); inconclusive means small, poorly fitted or top-dose-only effect, or effect the other way, or a change in a side signal; inactive means no such curve, though single readings can be large or run the other way; the % refers to the signal ratio.
# Biological target: Tyrosine-protein phosphatase non-receptor type substrate 1 (Homo sapiens) + Leukocyte surface antigen CD47 (Homo sapiens) (UniProt P78324+Q08722)
# Test: CD47-SIRPalpha protein protein interaction - LANCE assay qHTS validation (AID 1347057)
# Settings: Recombinant CD47-His / biotin-SIRPalpha, TR-FRET ratio; series mostly up to 38.3 µM
# Summary of the method: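 Inhibition of soluble CD47/SIRPalpha ectodomain association by titrated compounds, measured as 665/615 nm time-resolved FRET ratio after sequential 30 min room-temperature incubations.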
# Tyrosine-protein phosphatase non-receptor type substrate 1 (Homo sapiens) + Leukocyte surface antigen CD47 (Homo sapiens), sequence (P78324 whole entry, looked up): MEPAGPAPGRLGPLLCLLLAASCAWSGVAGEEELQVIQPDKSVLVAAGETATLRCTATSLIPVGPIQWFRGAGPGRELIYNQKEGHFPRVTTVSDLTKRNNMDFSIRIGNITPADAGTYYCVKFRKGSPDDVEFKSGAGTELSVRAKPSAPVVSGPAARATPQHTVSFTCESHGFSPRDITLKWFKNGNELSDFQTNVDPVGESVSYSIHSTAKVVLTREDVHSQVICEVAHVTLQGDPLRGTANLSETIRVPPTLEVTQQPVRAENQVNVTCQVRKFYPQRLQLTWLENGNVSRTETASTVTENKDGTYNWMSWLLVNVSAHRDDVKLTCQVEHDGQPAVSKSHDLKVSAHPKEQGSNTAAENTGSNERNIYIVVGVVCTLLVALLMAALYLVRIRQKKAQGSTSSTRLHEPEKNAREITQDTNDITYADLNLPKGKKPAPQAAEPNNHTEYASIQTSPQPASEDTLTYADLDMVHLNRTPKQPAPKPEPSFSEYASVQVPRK
# Tyrosine-protein phosphatase non-receptor type substrate 1 (Homo sapiens) + Leukocyte surface antigen CD47 (Homo sapiens), sequence (Q08722 whole entry, looked up): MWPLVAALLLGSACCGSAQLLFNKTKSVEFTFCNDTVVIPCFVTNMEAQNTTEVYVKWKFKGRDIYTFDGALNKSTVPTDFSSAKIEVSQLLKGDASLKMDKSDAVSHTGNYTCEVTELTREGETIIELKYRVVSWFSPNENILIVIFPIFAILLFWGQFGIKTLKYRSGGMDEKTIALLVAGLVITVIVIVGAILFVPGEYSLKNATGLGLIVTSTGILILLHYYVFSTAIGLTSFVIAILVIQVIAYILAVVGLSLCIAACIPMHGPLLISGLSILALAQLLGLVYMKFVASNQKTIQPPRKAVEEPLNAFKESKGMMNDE
row,SMILES,Potency
1,C#CCN[C@H](C)Cc1ccccc1,inactive
2,NCC(O)c1cc(O)c(O)cc1F (stereo not drawn),inactive
3,NCCc1c[nH]c2ccc(C(N)=O)cc12,inactive
4,C[C@@H]1O[C@@H](O[C@H]2C[C@@H](O)[C@]3(CO)[C@@H]4C(CC[C@]3(O)C2)[C@@]2(O)CC[C@H]([C@@H]3COC(=O)C3)[C@@]2(C)C[C@H]4O)[C@H](O)[C@H](O)[C@H]1O (stereo partly drawn),inactive
5,CC(N)Cc1c[nH]c2ccc(O)cc12 (stereo not drawn),inactive
6,NNC(=O)c1ccc(O)cc1,inactive
7,C=CCN1CCC23c4c5ccc(O)c4O[C@H]2C(=O)CC[C@@]3(O)C1C5 (stereo partly drawn),inactive
8,NC(=O)COc1c(F)cc(SCCNS(=O)(=O)c2ccccc2)cc1F,inactive
9,CNc1ccc2oc(C[C@H]3O[C@@]4(CC[C@H]3C)O[C@H]([C@H](C)C(=O)c3ccc[nH]3)[C@H](C)C[C@H]4C)nc2c1C(=O)O,inactive
10,NNC(N)=O,inactive
11,c1ccc2c(c1)[I+]c1ccccc1-2,inactive
12,Oc1ccc2c3c1O[C@H]1c4[nH]c5ccccc5c4C[C@@]4(O)C(C2)N(CC2CC2)CCC314 (stereo partly drawn),inactive
13,NC(CCCCCP(=O)(O)O)C(=O)O (stereo not drawn),inactive
14,O=C1C=CC(=O)C=C1,inactive
15,CCCN1CC[C@@H]2c3cc(O)ccc3CC[C@@H]21,inactive
16,OC1CCCCC1N1CCC(c2ccccc2)CC1 (stereo not drawn),inactive
17,COC(=O)N1CCN(C(=O)Cc2ccc(Cl)c(Cl)c2)C(CN2CCCC2)C1 (stereo not drawn),inactive
18,Cc1[nH]c2ccc(O)cc2c1CCN,inactive
19,NC(=O)c1ccc(OCC(O)CN2CC=C(c3ccc(F)cc3)CC2)cc1 (stereo not drawn),inactive

row,SMILES,Potency
1,CCCN(CCC)[C@H]1CCc2c(F)ccc(O)c2C1,inactive
2,Cc1o[nH]c(=O)c1CC(N)C(=O)O (stereo not drawn),inactive
3,CN(C(=O)Cc1ccc(Cl)c(Cl)c1)C(CN1CCCC1)c1cccc(OCC(=O)O)c1 (stereo not drawn),inactive
4,Cc1cc([C@@H]2CCCN2C)on1,inactive
5,C[N+]1(C)CCc2cc3c(cc2[C@H]1[C@@H]1OC(=O)c2c1ccc1c2OCO1)OCO3,inactive
6,CCCN(CCC)C1Cc2cc(OC)c(OC)cc2C1,inactive
7,CCOC(=O)c1ncn2c1[C@@H]1CCCN1C(=O)c1cc(OC)ccc1-2,inactive
8,CCCN(CCC)CCc1ccc(O)c(O)c1,inactive
9,CC(N)c1cccc(Cl)c1Cl (stereo not drawn),inactive
10,N[C@@]1(C(=O)O)CC[C@@H](C(=O)O)C1,inactive
11,CC12NC(Cc3ccccc31)c1ccccc12 (stereo not drawn),inactive
12,c1ccc2c(N3CCNCC3)cccc2c1,inactive
13,C[N+]1(C)CCOC(O)(c2ccc(-c3ccc(C4(O)C[N+](C)(C)CCO4)cc3)cc2)C1 (stereo not drawn),inactive
14,N=C(N)c1ccc(CS(=O)(=O)F)cc1,inactive
15,CC(N)Cc1c[nH]c2ccc(OCc3cccs3)cc12 (stereo not drawn),inactive
16,O=C1CC[C@@]2(O)C3Cc4ccc(O)c5c4C2(CCN3CC2CC2)[C@H]1O5 (stereo partly drawn),inactive
17,CCN1C[C@@]2(COC)C3[C@@H](OC)C4[C@@H]1C3([C@@H]1C[C@]3(O)[C@H](OC(=O)c5ccccc5)[C@@H]1[C@]4(OC(C)=O)[C@@H](O)[C@@H]3OC)[C@H](OC)C[C@H]2O,inactive
18,CCNC(=O)[C@H]1O[C@@H](n2cnc3c(N)ncnc32)[C@H](O)[C@@H]1O,inactive
19,CO[C@H]1CC=C2CCN3CCC4=C(CC(=O)OC4)[C@]23C1,inactive
